PubChem BioAssay (Tox21)
Results filed as inconclusive are left out. Values without a mark were called inactive. Calls of active or inactive are those of the source. The call rests on the fitted dose curve; in most records, active means well fitted activation curve with a large enough effect in the repeat runs; inconclusive means weak or mixed curves; inactive means no such curve, though single readings can be large or run the other way.

target: Aryl hydrocarbon receptor (Homo sapiens) (UniProt P35869); assay: qHTS assay to identify small molecule that activate the aryl hydrocarbon receptor (AhR) signaling pathway (AID 743085); settings: HepG2 AhR-luc (HG2L7.5c1), luciferase, 24 h; series mostly up to 70.3 µM; activation: at the top concentration; further: nearly all actives have a fitted effect of over 15% in size;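 on activation: HG2L7.5c1 human HepG2 liver cells with stably integrated DRE-driven firefly reporter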
Sequence (P35869 whole entry, looked up): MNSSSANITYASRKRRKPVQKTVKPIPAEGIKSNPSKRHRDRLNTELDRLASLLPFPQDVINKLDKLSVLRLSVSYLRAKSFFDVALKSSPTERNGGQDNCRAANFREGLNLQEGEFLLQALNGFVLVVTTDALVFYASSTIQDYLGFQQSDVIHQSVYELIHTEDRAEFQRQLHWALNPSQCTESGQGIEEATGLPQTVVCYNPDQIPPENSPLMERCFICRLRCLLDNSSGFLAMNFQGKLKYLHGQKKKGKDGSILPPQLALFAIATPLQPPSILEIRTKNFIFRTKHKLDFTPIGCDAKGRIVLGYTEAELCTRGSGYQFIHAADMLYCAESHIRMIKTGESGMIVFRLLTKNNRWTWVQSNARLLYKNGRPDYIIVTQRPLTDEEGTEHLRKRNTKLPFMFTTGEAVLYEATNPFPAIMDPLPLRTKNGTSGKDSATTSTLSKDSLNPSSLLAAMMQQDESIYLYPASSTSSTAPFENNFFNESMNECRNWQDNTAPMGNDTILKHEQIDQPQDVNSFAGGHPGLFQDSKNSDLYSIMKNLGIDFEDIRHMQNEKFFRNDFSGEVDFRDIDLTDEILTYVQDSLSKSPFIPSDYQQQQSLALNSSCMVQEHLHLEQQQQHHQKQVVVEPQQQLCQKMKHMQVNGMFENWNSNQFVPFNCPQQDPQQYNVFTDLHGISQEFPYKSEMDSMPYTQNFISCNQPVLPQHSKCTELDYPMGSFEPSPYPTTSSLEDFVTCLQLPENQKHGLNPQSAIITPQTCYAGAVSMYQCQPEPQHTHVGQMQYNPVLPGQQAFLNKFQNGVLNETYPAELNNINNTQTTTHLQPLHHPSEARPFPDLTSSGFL
Description: U.S. Tox21 Program National Center for Advancing Translational Sciences [NCATS] NIH Chemical Genomics Center [NCGC] U.S. Environmental Protection Agency [EPA] National Institutes of Environmental Health Sciences [NIEHS] National Toxicology Program [NTP] U.S. Food and Drug Administration [FDA] Tox21 Assay overview: The Aryl hydrocarbon Receptor (AhR), a member of the family of basic helix-loop-helix transcription factors, is crucial to adaptive responses to environmental changes. AhR mediates cellular responses to environmental pollutants such as aromatic hydrocarbons through induction of phase I and II enzymes but also interacts with other nuclear receptor signaling pathways. A cell based HepG2-AhR-luc assay (HG2L7.5c1 cell line, developed by Dr. Michael S. Denison, University of California at Davis, was used to assess the activation of AhR. HepG2 (human hepatocellular carcinoma) cells were stably transfected with an Ah receptor-responsive firefly luciferase reporter gene plasmid containing 20 dioxin responsive elements and luciferase reporter gene. Increased luciferase activity can be used to identify the compounds that induce AhR activation.
Tox21 Assay Protocol Summary: 4000 cells in 5 uL/well were dispensed into white wall/solid bottom 1536-well plates using a Multidrop Combi (Thermo Fisher Scientific Inc., Waltham, MA) dispenser. After the assay plates were incubated at 37C for 5 h, 23 nL of compound or DMSO vehicle was transferred to the assay plates by a pintool station (Kalypsys, San Diego, CA). The plates were incubated at 37C for 24 hr. After 1 ul/well of CellTiter-Fluor reagent (Promega, Madison, WI) was added into the assay plates using a Flying Reagent Dispenser (FRD) (Aurora Discovery, CA), the assay plates were incubated at 37C for 30 min. The fluorescence intensity in the plates was measured using a ViewLux plate reader (PerkinElmer, Shelton, CT), followed by the addition of 4 uL of ONE-Glo Luciferase Assay reagent (Promega) using an FRD (Aurora Discovery). After the assay plates were incubated at room temperature for 30 min, luminescence intensity was measured using a ViewLux plate reader (Perkin Elmer).
On the % scale 0 is the no-effect control and ±100 the full control effect; potency means the concentration at half of the fitted maximal effect.

SMILES | activation | Potency
CN1CCc2cc3c(cc2C1O)OCO3 (stereo not given) | 4.82% [at 95 µM] | –
CC(=O)[O][Sn]([c]1ccccc1)([c]1ccccc1)[c]1ccccc1 | -13.2% | –
CC(C)Br | 1.81% | –
CN1[C@@H]2CC[C@H]1CC(O)C2 (stereo not given in full) | 1.6% [at 95 µM] | –
O=C(Cl)c1ccccc1F | 3.09% | –
ClC1(Cl)C2(Cl)C3(Cl)C4(Cl)C(Cl)(Cl)C5(Cl)C3(Cl)C1(Cl)C5(Cl)C24Cl (stereo not given) | -0.555% | –
CCOC(=O)CCN(SN(C)C(=O)Oc1cccc2c1OC(C)(C)C2)C(C)C | 3.46% | –
C[C@]12C/C(=C/O)C(=O)C[C@@H]1CC[C@@H]1[C@@H]2CC[C@@]2(C)[C@H]1CC[C@]2(C)O | – | inactive
Cc1cnc2c(C(=O)O)c(Cl)ccc2c1 | 5.15% | –
CC(=O)[O-].CC(=O)[O-].CC(=O)[O-].[Cr+3] | 0.148% | –
COP(=O)(OC)O/C(=C\Cl)c1cc(Cl)c(Cl)cc1Cl | 4.93% | –
Cc1ccn2nc(S(=O)(=O)Nc3c(F)cccc3F)nc2n1 | -0.489% | –
CC1CCCC1 | -10.5% | –
N#CC(C#N)=NNc1cccc(Cl)c1 | -0.897% | –
CCNc1nc(NC(C)C(C)C)nc(SC)n1 (stereo not given) | -0.647% | –
O=C(NC(=O)c1c(F)cccc1F)Nc1ccc(Oc2ccc(C(F)(F)F)cc2Cl)cc1F | -0.793% | –
CNC(=O)CSP(=O)(OC)OC | 0.0053% | –
CC(=O)[O-].CC(=O)[O-].O.O.[Zn+2] | 0.02% | –
COC(=O)C(C)N(C(=O)c1ccco1)c1c(C)cccc1C (stereo not given) | -0.514% | –
CNC(=O)O/N=C(\C)C(C)S(C)(=O)=O (stereo not given) | -0.0267% [at 920 µM] | –

SMILES | activation | Potency
C=C(C)C(=O)[O][Sn]([CH2]CCC)([CH2]CCC)[CH2]CCC | -8.94% | –
Cc1c([N+](=O)[O-])cc2c(c1[N+](=O)[O-])C(C)(C)CC2(C)C | 3.63% | –
Clc1cc(Cl)c(-c2cc(Cl)c(Cl)cc2Cl)cc1Cl | -0.0349% | –
CCC(C)Br (stereo not given) | -0.594% [at 95 µM] | –
Oc1cc(Cl)cc(Cl)c1 | 0.503% [at 95 µM] | –
CC(=O)C(Cl)C(=O)N(C)C (stereo not given) | 1.72% | –
COP(=S)(OC)Oc1ccc([N+](=O)[O-])c(C)c1 | – | 48.6 µM (active)
Oc1cc(Cl)c(Cl)c(Cl)c1Cl | – | 11.9 µM (active)
C#CCC1=C(C)C(OC(=O)C2C(C=C(C)C)C2(C)C)CC1=O (stereo not given) | 1.36% | –
CCC[CH2][Sn]([CH2]CCC)([O]C(C)=O)[O]C(C)=O | -3.6% [at 95 µM] | –
CCCCN(CCCC)C(=S)[S-].CCCCN(CCCC)C(=S)[S-].[Ni+2] | -4.79% | –
Clc1ccc(C(c2ccc(Cl)cc2)C(Cl)Cl)cc1 | -0.545% | –
CCOP(=O)(Sc1ccccc1)Sc1ccccc1 | 2.63% | –
c1cc[n+]2c(c1)-c1cccc[n+]1CC2 | -0.669% | –
CCOP(=O)(OCC)Oc1cc(C)nc(C(C)C)n1 | -0.165% [at 95 µM] | –
CC(C)N(C(=O)CCl)c1ccccc1 | – | inactive
NC(=O)C(Cl)Cl | 0.373% | –
CCCCCCCCCCCCCCn1cc[n+](C)c1 | – | inactive
FC(F)C(F)(F)OCC(Cn1cncn1)c1ccc(Cl)cc1Cl (stereo not given) | – | 6.82 µM (active)
Nc1nc(N)nc(Cl)n1 | 4.27% | –
